Experimental data: PubChem BioAssay (NCATS)
Records with an inconclusive call do not appear. Active and inactive are the calls of the source. The call rests on the fitted dose curve.

target: Cytochrome P450 1A2 (Homo sapiens) (UniProt P05177); assay: p450-cyp1a2 (AID 410); details: recombinant CYP1A2, luciferin-ME demethylation, luminescence; series mostly up to 57 µM
Outline: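 Human CYP1A2 (20nM) demethylated Luciferin-ME at its Km (100uM) in 100mM KPO4. After 10 min compound preincubation, NADPH regeneration ran the reaction 60 min at room temperature. Luciferin was read by luminescence, normalized to 57 uM furafylline.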
Potency means the concentration at half of the fitted maximal effect.

Cytochrome P450 1A2 (Homo sapiens), sequence (P05177 whole entry, looked up): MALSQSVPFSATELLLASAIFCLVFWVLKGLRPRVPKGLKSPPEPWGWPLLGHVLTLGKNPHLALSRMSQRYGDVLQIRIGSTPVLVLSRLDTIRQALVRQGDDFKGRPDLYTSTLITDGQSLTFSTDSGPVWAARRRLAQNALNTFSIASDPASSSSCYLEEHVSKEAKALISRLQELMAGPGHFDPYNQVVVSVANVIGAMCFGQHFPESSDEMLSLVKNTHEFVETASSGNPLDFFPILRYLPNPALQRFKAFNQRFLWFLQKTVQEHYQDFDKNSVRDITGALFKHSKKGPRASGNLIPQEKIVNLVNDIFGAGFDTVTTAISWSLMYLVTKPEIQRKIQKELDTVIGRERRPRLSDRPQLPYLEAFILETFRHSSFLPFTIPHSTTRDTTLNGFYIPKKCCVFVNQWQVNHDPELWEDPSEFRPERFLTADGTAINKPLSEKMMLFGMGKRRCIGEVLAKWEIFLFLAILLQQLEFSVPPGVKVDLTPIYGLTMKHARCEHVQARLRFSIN

Structure (SMILES) | Potency
CCCC[C@@H]1C[C@H]1C(NC(=O)c1cccs1)c1ccccc1C(F)(F)F (stereo not given in full) | 6.31 µM (active)
CCCC[C@H]1C[C@@H]1[C@@H]1N(P(=O)(c2ccccc2)c2ccccc2)[C@](CO)(c2ccccc2)CC12CC2 | inactive
COc1cc2nc3c(c([Si](C)(C)C(C)(C)C)c2cc1OC)Cn1c-3cccc1=O | 5.01 µM (active)
CCCC/C=C/C(NC(=O)c1cccs1)c1ccccc1 (stereo not given) | 1.58 µM (active)
CCCC[C@@H]1C[C@H]1C(NC(=O)c1ccccc1)c1ccc(Cl)cc1 (stereo not given in full) | 1 µM (active)
CCCC[C@@H]1C[C@H]1C(NC(=O)c1ccccc1)c1ccccc1 (stereo not given in full) | 2.51 µM (active)
S=C(Nc1ccccc1)Nc1ccccc1C#Cc1ccccc1 | 0.501 µM (active)
CCC/C=C(\CCC)C(NP(=O)(c1ccccc1)c1ccccc1)c1ccc(C(F)(F)F)cc1 (stereo not given) | inactive
COc1ccc2nc3c(cc2c1)Cc1ccccc1-3 | 0.251 µM (active)
CCC[C@@H]1C[C@@]1(CCC)C(NS(=O)(=O)c1cccc2cccnc12)c1ccc(Cl)cc1 (stereo not given in full) | inactive
CCCC[C@@H]1C[C@H]1C(NC(=O)c1ccccc1)c1ccccc1C(F)(F)F (stereo not given in full) | 10 µM (active)
COC(=O)[C@@]1(Cc2ccc(OC)cc2)[C@@H]2[C@@H](CC(=O)[C@H]2CC(=O)C(=O)N2CCCC2)CN1C(=O)c1ccccc1 | inactive
c1ccc2c(c1)Cc1cc3cc4c(cc3nc1-2)OCO4 | 0.501 µM (active)
COC(=O)c1ccc(C23CC2(C(NP(=O)(c2ccccc2)c2ccccc2)c2ccccc2)C3)cc1 (stereo not given) | 15.8 µM (active)
CCC/C=C(\CCC)C(NS(=O)(=O)c1cccc2cccnc12)c1ccc(C(=O)OC)cc1 (stereo not given) | 6.31 µM (active)
C[C@@H](C(=O)Nc1ccc2ccccc2c1)[C@@H]1C[C@@]1(C)[C@@H](NC(=O)c1cnccn1)c1ccccc1 | 12.6 µM (active)
COc1ccc2nc3c(c([Si](C)(C)C(C)(C)C)c2c1)Cn1c-3cccc1=O | 0.794 µM (active)
COC(=O)[C@@]1(Cc2ccc(F)cc2)[C@H]2c3cc(C(=O)N4CCCC4)n(CCc4ccc(OC)c(Br)c4)c3C[C@H]2CN1C(=O)c1ccccc1 | 15.8 µM (active)

Structure (SMILES) | Potency
COC(=O)[C@@]1(Cc2ccccc2)[C@H]2c3cc(C(=O)N4CCCC4)n(Cc4ccc(O)c(OC)c4)c3C[C@H]2CN1C(=O)c1ccccc1 | 25.1 µM (active)
COC(=O)[C@@]1(Cc2ccc(F)cc2)[C@H]2c3cc(C(=O)N4CCCC4)n(CCc4ccc(O)c(O)c4)c3C[C@H]2CN1C(=O)c1ccccc1 | 20 µM (active)
COC(=O)c1ccc(C(NC(=O)c2ccco2)[C@]2(C)C[C@H]2C2CCCCC2)cc1 (stereo not given in full) | inactive
C=C1C(=O)C=C2CN(C(=O)c3ccccc3)[C@@](Cc3ccc(F)cc3)(C(=O)OC)[C@@H]12 | 15.8 µM (active)
CC[C@H]1C2=C3C(CC[C@H]4C(OCc5ccc(F)cc5C(F)(F)F)OC[C@](C)([C@@H]34)N(C(=O)OC(C)(C)C)C2)C(COC(C)=O)C1COC(C)=O (stereo not given in full) | inactive
CCC/C=C(\CCC)C(NC(=O)c1ccc(C(=O)OC)cc1)c1ccc(C(=O)OC)cc1 (stereo not given) | inactive
COC(=O)[C@@H]1C[C@H]1[C@@H](NC(=O)c1ccccc1)c1ccccc1 | 5.01 µM (active)
CCC/C=C(\CCC)C(NP(=O)(c1ccccc1)c1ccccc1)c1ccc(-c2ccccc2)cc1 (stereo not given) | 2.51 µM (active)
COC(=O)[C@@]1(Cc2ccc(F)cc2)[C@H]2c3cc(C(=O)N(C)C)n(Cc4ccc(C)o4)c3C[C@H]2CN1C(=O)c1ccccc1 | inactive
CCC/C=C(\CCC)C(NS(=O)(=O)CC12CCC(CC1=O)C2(C)C)c1ccc(C(=O)OC)cc1 (stereo not given) | inactive
CCC/C=C(\CCC)C(NS(=O)(=O)c1cccc2cccnc12)c1ccc(-c2ccccc2)cc1 (stereo not given) | 0.794 µM (active)
COC(=O)[C@@]1(Cc2ccc(F)cc2)[C@H]2c3cc(C(=O)N(C)C)n(Cc4ccc(C)c(F)c4F)c3C[C@H]2CN1C(=O)c1ccccc1 | inactive
CC(C)c1cccc2nc3c(c(C(C)(C)C)c12)Cn1c-3cccc1=O | 12.6 µM (active)
O=C(Cc1ccccc1I)Nc1ccccc1 | 12.6 µM (active)
c1ccc2c(c1)Cc1cc3ccccc3nc1-2 | 0.1 µM (active)
CCC/C=C(\CCC)C(NC(=O)c1cccs1)c1ccc(C(F)(F)F)cc1 (stereo not given) | 3.16 µM (active)
CCCC[C@@H]1C[C@H]1C(NC(=O)c1cccs1)c1ccc(-c2ccccc2)cc1 (stereo not given in full) | 2 µM (active)
